{"source": "PubChem BioAssay AID588519", "about": "(ICCB-Longwood Screening Facility, Harvard Medical School, 2011)", "biological_target": "Genome polyprotein (Poliovirus type 1 (strain Mahoney)) (UniProt P03300)", "sequence (P03300 1749-2209 limits assumed)": "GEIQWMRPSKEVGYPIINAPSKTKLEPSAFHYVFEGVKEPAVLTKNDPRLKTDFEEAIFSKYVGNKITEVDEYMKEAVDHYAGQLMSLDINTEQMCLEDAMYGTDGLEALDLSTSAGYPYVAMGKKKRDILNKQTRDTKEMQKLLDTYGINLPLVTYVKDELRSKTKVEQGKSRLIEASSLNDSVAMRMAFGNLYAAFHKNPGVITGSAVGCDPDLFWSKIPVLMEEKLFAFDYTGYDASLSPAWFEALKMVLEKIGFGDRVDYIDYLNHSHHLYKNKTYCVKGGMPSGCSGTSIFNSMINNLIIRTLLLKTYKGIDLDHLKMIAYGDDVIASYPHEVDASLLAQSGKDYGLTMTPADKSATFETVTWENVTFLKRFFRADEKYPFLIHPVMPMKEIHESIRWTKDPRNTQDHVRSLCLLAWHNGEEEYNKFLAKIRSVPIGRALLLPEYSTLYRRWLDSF", "experiment": "poliovirus RdRp elongation inhibitors, primary screen, biochemical, fluorescence polarization, total intensity (AID 588519); as to z-score: compound at 16.7 µg/mL", "settings": "poliovirus polymerase elongation, stronger effect = lower value; for % elongation: compound at 16.7 µg/mL; for z-score: measured here: FP z-score", "key": {"[1]": {"settings": "measured here: total intensity read-out"}}, "note": "The campaign covered roughly 150,000 compounds. About 1,000 (0.67%) were called active. This is one part of a sample in which actives are shown more often than they occur. Rule as the data show it: active = % elongation below about 90%; inactive = the rest, inconclusive results apart."}
{"smiles": "O=C1Nc2ccccc2N(c2ccccc2)N1", "values": [{"measurement": "% elongation", "result": "101% (inactive)"}, {"measurement": "z-score", "result": 0.4}, {"measurement": "% elongation", "setting": "[1]", "result": 105, "unit": "%"}]}
{"smiles": "COc1ccc(Cl)cc1N(C)C(=O)c1cc2c(=O)oc3ccc(C)cc3c2s1", "values": [{"measurement": "% elongation", "result": "107% (inactive)"}, {"measurement": "z-score", "result": 0.4}, {"measurement": "% elongation", "setting": "[1]", "result": 113, "unit": "%"}]}
{"smiles": "O=C(COC(=O)c1cccs1)NCc1cccs1", "values": [{"measurement": "% elongation", "result": "100% (inactive)"}, {"measurement": "z-score", "result": -0.1}, {"measurement": "% elongation", "setting": "[1]", "result": 101, "unit": "%"}]}
{"smiles": "CCCCCC(=O)Nc1cc(-c2nc3cc(C)cc(C)c3o2)ccc1C", "values": [{"measurement": "% elongation", "result": "103% (inactive)"}, {"measurement": "z-score", "result": 0.3}, {"measurement": "% elongation", "setting": "[1]", "result": 102, "unit": "%"}]}
{"smiles": "CCOc1ccc(NC(=O)c2c(NC(=O)Cc3ccccc3)sc3c2CCC(C)C3)cc1", "note": "(stereo not given)", "values": [{"measurement": "% elongation", "result": "83% (active)"}, {"measurement": "z-score", "result": -3.6}, {"measurement": "% elongation", "setting": "[1]", "result": 84, "unit": "%"}]}
{"smiles": "COC(=O)CSc1nnc2c(n1)[nH]c1ccccc12", "values": [{"measurement": "% elongation", "result": "102% (inactive)"}, {"measurement": "z-score", "result": 0.2}, {"measurement": "% elongation", "setting": "[1]", "result": 108, "unit": "%"}]}
{"smiles": "O=C(CC12CC3CC(CC(C3)C1)C2)Nc1noc2ccccc12", "values": [{"measurement": "% elongation", "result": "101% (inactive)"}, {"measurement": "z-score", "result": -0.1}, {"measurement": "% elongation", "setting": "[1]", "result": 102, "unit": "%"}]}
{"smiles": "CS(=O)(=O)c1nc2ccccc2[nH]1", "values": [{"measurement": "% elongation", "result": "104% (inactive)"}, {"measurement": "z-score", "result": 0.4}, {"measurement": "% elongation", "setting": "[1]", "result": 107, "unit": "%"}]}
{"smiles": "C=CCn1c(SCC#N)nc2c(c1=O)C1(CCCCC1)Cc1ccccc1-2", "values": [{"measurement": "% elongation", "result": "102% (inactive)"}, {"measurement": "z-score", "result": 0.1}, {"measurement": "% elongation", "setting": "[1]", "result": 103, "unit": "%"}]}
{"smiles": "Cc1ccc(OCCn2cc(C(=O)c3ccccc3)c3ccccc32)cc1", "values": [{"measurement": "% elongation", "result": "100% (inactive)"}, {"measurement": "z-score", "result": -0.4}, {"measurement": "% elongation", "setting": "[1]", "result": 96, "unit": "%"}]}
{"smiles": "CN(C)/N=C/C=C1\\CCC/C(=C\\C=N\\N(C)C)C1=O", "values": [{"measurement": "% elongation", "result": "165% (inactive)"}, {"measurement": "z-score", "result": 6.6}, {"measurement": "% elongation", "setting": "[1]", "result": 154, "unit": "%"}]}
{"smiles": "CCc1c(C)sc(NC(=O)c2cccs2)c1C(N)=O", "values": [{"measurement": "% elongation", "result": "74% (active)"}, {"measurement": "z-score", "result": -2.8}, {"measurement": "% elongation", "setting": "[1]", "result": 79, "unit": "%"}]}
{"smiles": "O=C(COC(=O)C1CCC(=O)N1)Nc1nc(-c2ccccc2)cs1", "note": "(stereo not given)", "values": [{"measurement": "% elongation", "result": "101% (inactive)"}, {"measurement": "z-score", "result": -0.2}, {"measurement": "% elongation", "setting": "[1]", "result": 104, "unit": "%"}]}
{"smiles": "CCOC(=O)C(N)Cc1c[nH]c2ccccc12", "note": "(stereo not given)", "values": [{"measurement": "% elongation", "result": "100% (inactive)"}, {"measurement": "z-score", "result": -0.3}, {"measurement": "% elongation", "setting": "[1]", "result": 101, "unit": "%"}]}
{"smiles": "COc1ccc(S(=O)(=O)NCCSc2nnnn2-c2ccccc2)cc1", "values": [{"measurement": "% elongation", "result": "75% (active)"}, {"measurement": "z-score", "result": -7.9}, {"measurement": "% elongation", "setting": "[1]", "result": 73, "unit": "%"}]}
{"smiles": "C=CCn1ccc2c(OCC(=O)c3ccccc3)cccc2c1=O", "values": [{"measurement": "% elongation", "result": "104% (inactive)"}, {"measurement": "z-score", "result": 0.6}, {"measurement": "% elongation", "setting": "[1]", "result": 101, "unit": "%"}]}
{"smiles": "NS(=O)(=O)c1ccc(N=Cc2c(O)n(Cc3ccc4c(c3)OCO4)c(=O)c3ccccc23)cc1", "values": [{"measurement": "% elongation", "result": "100% (inactive)"}, {"measurement": "z-score", "result": 0}, {"measurement": "% elongation", "setting": "[1]", "result": 105, "unit": "%"}]}
{"smiles": "CCn1c(=O)c(=O)n(CC)c2cc(N3CCCCC3)c(NC(=O)c3ccccc3)cc21", "values": [{"measurement": "% elongation", "result": "101% (inactive)"}, {"measurement": "z-score", "result": 0.2}, {"measurement": "% elongation", "setting": "[1]", "result": 102, "unit": "%"}]}
{"smiles": "CN(C)c1ccc(/C=C(\\C#N)NC(=O)c2ccccc2)cc1", "values": [{"measurement": "% elongation", "result": "103% (inactive)"}, {"measurement": "z-score", "result": 0}, {"measurement": "% elongation", "setting": "[1]", "result": 108, "unit": "%"}]}
{"smiles": "O=C(CSc1nc2c(c(=O)[nH]1)CN(Cc1ccc(F)cc1)CC2)Nc1ccccc1Cl", "values": [{"measurement": "% elongation", "result": "-15% (active)"}, {"measurement": "z-score", "result": -8.9}, {"measurement": "% elongation", "setting": "[1]", "result": 19, "unit": "%"}]}
{"smiles": "Cc1ccc2nc(-c3ccccn3)cc(C(=O)O)c2c1", "values": [{"measurement": "% elongation", "result": "103% (inactive)"}, {"measurement": "z-score", "result": 0.8}, {"measurement": "% elongation", "setting": "[1]", "result": 100, "unit": "%"}]}
{"smiles": "Cn1cccc1C(=O)Nc1nccs1", "values": [{"measurement": "% elongation", "result": "111% (inactive)"}, {"measurement": "z-score", "result": 0.9}, {"measurement": "% elongation", "setting": "[1]", "result": 116, "unit": "%"}]}
{"smiles": "COC(=O)C(Cc1ccccc1)NC(=O)c1n[nH]c(=O)c2ccccc12", "note": "(stereo not given)", "values": [{"measurement": "% elongation", "result": "101% (inactive)"}, {"measurement": "z-score", "result": -0.2}, {"measurement": "% elongation", "setting": "[1]", "result": 100, "unit": "%"}]}
{"smiles": "CC(c1ccccc1)n1c(N)c(C#N)c2nc3ccccc3nc21", "note": "(stereo not given)", "values": [{"measurement": "% elongation", "result": "97% (inactive)"}, {"measurement": "z-score", "result": -1.4}, {"measurement": "% elongation", "setting": "[1]", "result": 106, "unit": "%"}]}
{"smiles": "COc1ccc(NC(=S)N2CCCCC2)cc1", "values": [{"measurement": "% elongation", "result": "100% (inactive)"}, {"measurement": "z-score", "result": -0.3}, {"measurement": "% elongation", "setting": "[1]", "result": 108, "unit": "%"}]}
{"smiles": "O=C(Nc1sc2c(c1C(=O)NCCc1ccccc1)CCC2)c1ccco1", "values": [{"measurement": "% elongation", "result": "103% (inactive)"}, {"measurement": "z-score", "result": 0.4}, {"measurement": "% elongation", "setting": "[1]", "result": 105, "unit": "%"}]}
{"smiles": "COc1cccc(NC(=O)CN(C)CC(=O)Nc2ccc3c(c2)CCC3)c1", "values": [{"measurement": "% elongation", "result": "100% (inactive)"}, {"measurement": "z-score", "result": -0.4}, {"measurement": "% elongation", "setting": "[1]", "result": 101, "unit": "%"}]}
{"smiles": "Nc1nnc(-c2ccc(Cn3c(-c4cncs4)nc4ccccc43)cc2)s1", "values": [{"measurement": "% elongation", "result": "63% (active)"}, {"measurement": "z-score", "result": -5.6}, {"measurement": "% elongation", "setting": "[1]", "result": 75, "unit": "%"}]}
{"smiles": "CCN(C(=O)c1sc2nc3n(c(=O)c2c1C)CCCC3)c1ccccc1", "values": [{"measurement": "% elongation", "result": "100% (inactive)"}, {"measurement": "z-score", "result": -1.2}, {"measurement": "% elongation", "setting": "[1]", "result": 100, "unit": "%"}]}
{"smiles": "COC(=O)c1c(NC(=O)c2cccs2)sc2c1C(C(=O)OC)CC2", "note": "(stereo not given)", "values": [{"measurement": "% elongation", "result": "99% (inactive)"}, {"measurement": "z-score", "result": -0.7}, {"measurement": "% elongation", "setting": "[1]", "result": 97, "unit": "%"}]}
